ALDH1A1 block: ALDH1A1 (human) enzyme inhibition. P00352. Purified ALDH1A1, NADH fluorescence, propionaldehyde substrate. Potency, µM (highest dose often 75.3 µM), for inactives: top-dose activity, negative = inhibition, actives largely listed as inhibitors. 220,000 compounds, 7.3% hits. AID 1030; active means well fitted inhibition curve with a large enough effect, not every such curve was filed as active; inconclusive means small, poorly fitted or top-dose-only effect, or another doubt; inactive means no such curve, though single readings can be large or run the other way;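 further: plate controls were no enzyme wells and a reference inhibitor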
Target sequence (P00352 whole entry, looked up): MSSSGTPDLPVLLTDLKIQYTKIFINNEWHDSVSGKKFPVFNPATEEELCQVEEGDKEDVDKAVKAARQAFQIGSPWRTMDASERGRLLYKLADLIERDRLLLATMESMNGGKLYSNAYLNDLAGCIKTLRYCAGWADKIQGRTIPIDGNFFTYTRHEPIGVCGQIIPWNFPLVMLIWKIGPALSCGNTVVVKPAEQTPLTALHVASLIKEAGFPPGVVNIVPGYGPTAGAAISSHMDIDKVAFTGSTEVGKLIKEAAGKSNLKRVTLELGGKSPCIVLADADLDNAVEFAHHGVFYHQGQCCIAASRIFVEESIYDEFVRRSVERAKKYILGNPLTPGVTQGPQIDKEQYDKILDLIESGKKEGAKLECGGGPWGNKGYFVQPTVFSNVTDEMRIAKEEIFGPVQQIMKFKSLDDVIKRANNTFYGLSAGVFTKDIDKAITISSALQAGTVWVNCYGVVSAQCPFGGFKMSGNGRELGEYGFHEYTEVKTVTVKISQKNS
HTT cytoprotect: cytoprotection in Huntington HTT-Q103 PC12 cell model; AID 1471; Potency, µM (highest dose often 56.4 µM), inactives show cytoprotection (ATP increase), most hits filed as activators; PC12 HTT-Q103 induced, cytoprotection, ATP luminescence, 40 h; 230,000 compounds, 0.14% hits; further: % of control where 0% means no effect; nearly all actives have a fitted effect of over 45% in size
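Rat PC12, Q103 Htt exon1-GFP fusion, ecdysone promoter; tebufenozide inducer 100 nM final; compound titration; qHTS, 1500 cells/well; ATPlite luminescent read.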
HttQ103 aggreg: inhibitors of mutant huntingtin aggregate formation in PC12 cells. 220,000 compounds, 1.1% hits. Potency, µM (series often up to 46.1 µM), without a hit: at the highest dose activity change, negative = inhibition, most hits filed as inhibitors. AID 1688. PC12 HttQ103-GFP aggregates, Acumen cytometry, 40 h; further: on the % scale 0 is the no-effect control and ±100 the full control effect; nearly all actives have a fitted effect of over 60% in size
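Using laser scanning cytometry, GFP-positive aggregates were counted after lysis of PC12 cells induced with 100 nM tebufenozide to express HTT exon 1 Q103–GFP. Compounds were tested in titration.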
Lamin A splicing: changes lamin A minigene splicing in HeLa cells | Potency, µM (doses to about 46.1 µM), without a hit: at the top dose ratio change, negative = inhibition, usual class: inhibitors | HeLa LMNA splicing GFP/RFP minigene ratio, 48 h | 200,000 compounds, 0.01% hits; active means well fitted inhibition curve with a large enough effect in the signal ratio, with a control signal flat, not every such curve was filed as active; inconclusive means small, poorly fitted or top-dose-only effect, or effect the other way, or a change in a side signal; the % refers to the signal ratio; further: on the % scale 0 is the no-effect control and ±100 the full control effect
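S3 HeLa stable clones carrying a lamin A-EGFP splicing minigene plus DsRed2 were seeded at 600 cells/well in Opti-MEM with 2% FBS, pin-dosed and incubated 48 h at 37°C. Acumen cytometry (488 nm) gave the GFP/RFP total-intensity ratio.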
HPGD block: inhibitors of human 15-hydroxyprostaglandin dehydrogenase (HPGD); 150,000 compounds, 4.3% hits; purified HPGD, NADH fluorescence kinetic, PGE2 substrate; P15428; Potency, µM, inactives show top-dose activity change, negative = inhibition, usual class: inhibitors; AID 894; active means well fitted inhibition curve with a large enough effect, not every such curve was filed as active; inconclusive means small, poorly fitted or top-dose-only effect, or another doubt; inactive means no such curve, though single readings can be large or run the other way; further: on the % scale 0 is the no-effect control and ±100 the full control effect
Target sequence (P15428 whole entry, looked up): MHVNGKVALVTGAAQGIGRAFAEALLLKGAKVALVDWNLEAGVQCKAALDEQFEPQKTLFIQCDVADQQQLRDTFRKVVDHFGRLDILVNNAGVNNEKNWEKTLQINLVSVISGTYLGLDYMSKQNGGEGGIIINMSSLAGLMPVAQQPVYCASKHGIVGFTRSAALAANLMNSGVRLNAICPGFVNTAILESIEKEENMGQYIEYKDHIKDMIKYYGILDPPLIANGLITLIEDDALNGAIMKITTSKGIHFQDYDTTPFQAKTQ
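NADH formation kinetics: reaction with 30 uM PGE2 and 1 mM NAD+ (final), 20 nM enzyme, Tris-HCl pH 8 with Tween 20, after 15 min compound preincubation at room temperature. Fluorescence change, last versus first of five reads.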
Luc counter: counter-screen: inhibitors of Kinase-Glo firefly luciferase | Q27757 | Kinase-Glo luciferase, ATP luminescence, 8 min | Potency, µM (top dose mostly 38.3 µM), inactives show at the highest dose activity change, negative = inhibition, most hits filed as inhibitors | 200,000 compounds, 0.28% hits | AID 1379; further: on the % scale 0 is the no-effect control and ±100 the full control effect; nearly all actives have a fitted effect of over 60% in size
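Recombinant Kinase-Glo luciferase, 10 uM ATP (linear range), luciferin; imidazole pH 7.2 / KCl / MgCl2 / Tween / BSA buffer; 8 min RT; luminescence.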
Active calls of the source: *; u = inconclusive; x = no result shown; [ ] = remark or other dose. This is a sample that favours compounds with a hit; in the whole collection about 9% have one here. Unless noted, the call rests on the fitted dose curve; in most records, active means well fitted curve in the direction sought with a large enough effect; inconclusive means small, poorly fitted or top-dose-only effect, or another doubt; inactive means no such curve, though single readings can be large; an effect the other way counts as inactive or inconclusive. Potency means the concentration at half of the fitted maximal effect.

SMILES	ALDH1A1 block	HTT cytoprotect	HttQ103 aggreg	Lamin A splicing	HPGD block	Luc counter
COC(=O)c1ccc(Cn2nnc3ccccc32)cc1	x	2.8%[10 µM]	6.2%[9.22 µM]	x	x	x
c1ccc2c(c1)nc(NC1CCCCC1)c1nncn12	10µM*	-20.1%	-8.4%	-1.6%	-19.1%	2.5%
COc1ccc(C2=C(Nc3ccc(F)cc3)c3ccccc3C2=O)cc1	u	-58.0%	u	u	25.1µM*	-2.6%
O=C1ON=C(c2ccccc2)/C1=C/c1ccc(OS(=O)(=O)c2ccccc2)cc1	11.2µM*	11.8%[10 µM]	u	-6.9%	10µM*	2.8%
O/N=C(\c1ccc(Cl)cc1)c1cc2ccccc2o1	5.7%	2.2%	u	u	25.1µM*	2.2%
COc1ccc(CCNC(=O)COc2ccccc2[N+](=O)[O-])cc1OC	x	-3.2%[10 µM]	3.7%[9.22 µM]	x	x	x
CCC(C(=O)Nc1cc(Cl)ccc1OC)c1ccccc1 (configuration not stated)	22.4µM*	x	-20.3%	u	-10.4%	-0.1%
CC(=O)Nc1ccc(NC(=O)Cn2cnc3c(cnn3C(C)(C)C)c2=O)cc1	15.8µM*	5.2%[1.9 µM]	21.6%	-5.8%	1.5%	-3.2%
Cc1ccccc1Oc1ccc(NC(=O)C2CC=CCC2C(=O)O)cc1 (configuration not stated)	2.24µM*	x	-9.8%	u	1.3%	-2.2%
COc1ccc(-n2c(=S)[nH]c3cc(C(=O)NCCCN4CCCC4=O)ccc3c2=O)cc1OC	2.51µM*	-29.8%	5.7%[9.22 µM]	2.7%	-5.8%	2.0%
CC(C)(C)C(=O)NC(=S)Nc1ccc(F)cc1	22.4µM*	16.8%[10 µM]	-5.7%	u	-12.6%	11.8%
O=C(c1ccc([N+](=O)[O-])cc1)n1nc(-c2ccccc2)nc1NCc1ccc(F)cc1	-5.4%	-2.6%[10 µM]	-14.4%	-14.7%	-14.3%	0.6%
Cc1nc(OCC(=O)c2ccc(Cl)cc2)c(C#N)c2c1COC(C)(C)C2	u	-12.9%	u	11.5%	-12.6%	-0.7%
NNc1nnc2c3cc(F)ccc3n(Cc3ccccc3)c2n1	x	-8.6%[10 µM]	-8.9%[9.22 µM]	x	x	x
C=C(C)C(=O)Nc1cccnc1Oc1ccc(F)cc1	x	22.8%[10 µM]	-2.6%[9.22 µM]	x	x	x
CCCCn1c(C)cc2cc(O)ccc21	u	-12.9%	-10.5%	-4.3%	-19.7%	21.0%
Cc1nc(N2CCN(C(=O)COc3ccccc3)CC2)c2c(C)c(C)sc2n1	11.2µM*	-28.6%	-14.5%	u	u	-0.6%
O=C(Nc1ccc(NC(=O)c2ccco2)c(Cl)c1)c1ccccc1	u	9.8%[10 µM]	28.6%[9.22 µM]	u	x	-18.8%
COC(=O)c1sccc1NC(=O)CC1C(=O)NCCN1C(=O)c1ccc(N(C)C)cc1 (configuration not stated)	10µM*	-0.1%[10 µM]	-16.6%[9.22 µM]	x	x	x
COc1ccc(CCN2C(=O)CC(Sc3ncccc3C(=O)O)C2=O)cc1OC (configuration not stated)	3.55µM*	2.7%[0.074 µM]	0.6%	-18.1%	-11.9%	-3.1%
O=C(NCc1cccnc1)C(=O)NCC(c1ccco1)N1CCN(c2ccccc2F)CC1 (configuration not stated)	11.2µM*	-1.9%[10 µM]	6.7%	u	-11.1%	1.2%
COC1C/C(=N\O)C2OC(c3ccccc3)OCC2O1 (configuration not stated)	u	x	-14.8%	-9.2%	-14.0%	-1.4%
CCCCn1c(SCC(=O)c2cc(OC)ccc2OC)nc2cc(S(N)(=O)=O)ccc21	u	10.2%[10 µM]	22.8%	2.3%	-7.4%	-3.0%
O=C(c1ccccc1O)N1CCOCC1	x	-9.8%[10 µM]	1.3%[9.22 µM]	x	x	x
NNc1ccc(Cl)nn1	17.8µM*	1.8%[10 µM]	-12.9%[9.22 µM]	x	x	x
SMILES	ALDH1A1 block	HTT cytoprotect	HttQ103 aggreg	Lamin A splicing	HPGD block	Luc counter
S=c1nn[nH]n1C12CC3CC(CC(C3)C1)C2	2.82µM*	0.2%	14.6%	2.9%	u	21.0%
Cc1cc2ncn(/N=C/c3ccc([N+](=O)[O-])s3)c2cc1C	9.0%	1.0%[10 µM]	21.1%	u	-16.1%	1.3%
Cn1cnnc1SCC(=O)c1ccc2c(c1)CCCC2	31.6µM*	-20.0%	10.8%	14.0%	-12.8%	1.4%
CCCn1c(=S)[nH]c2cc(OC)c(OC)cc2c1=O	u	-14.0%	8.4%	u	-9.0%	1.8%
COc1ccc(-c2cn(-c3ccc(Cl)cc3)c3[n+]2CCCCC3)cc1	x	-10.8%[10 µM]	-21.3%[9.22 µM]	x	x	x
COC(=O)c1sc2nc3c(cc2c1N)C(=O)CC(C)(C)C3	0.891µM*	-8.7%[10 µM]	15.4%[9.22 µM]	3.7%	-1.3%	-5.4%
CCCC(=O)NC(c1cccs1)c1cc([N+](=O)[O-])c2cccnc2c1O (configuration not stated)	0.3%	7.7%[10 µM]	11.2µM*	u	-19.5%	-0.4%
CO/N=C/c1ccc(N2CCCC2)c([N+](=O)[O-])c1	u	5.5%[10 µM]	-0.3%	u	x	-2.1%
CCOC(=O)c1c(NC(C)=O)sc2c1CCC(C=O)=C2Sc1ccccc1	5.01µM*	34.7%	-30.3%	-15.0%	35.5µM*	-1.9%
O=C(c1cnn2c(C(F)F)cc(-c3ccccc3)nc12)N1CCc2ccccc2C1	-13.4%	24.4%[10 µM]	19.9%[9.22 µM]	u	x	-2.2%
N#Cc1c(Cl)cccc1-n1ccnc1	5.0%	-16.9%	22.6%	-4.1%	-7.6%	-5.3%
CCCCOc1ccccc1NC(=O)CC1Nc2ccccc2NC1=O (configuration not stated)	14.1µM*	-1.3%	8.7%	6.4%	-6.9%	2.5%
COc1ccc(Cl)cc1NC(=O)CCc1ccccc1	-13.9%	-9.5%	24.7%	0.4%	-21.3%	-3.2%
CN(C)CCNC(=O)c1ccc(Cn2c(SCc3ccc(F)cc3)nc3cccnc32)cc1	x	x	x	-4.5%[46 µM]	x	x
COc1ccc(Cc2nnc(N)s2)cc1	u	16.2%	8.8%	u	28.2µM*	-2.6%
O=C(COC(=O)/C=C/c1ccccc1[N+](=O)[O-])NC1CCS(=O)(=O)C1 (configuration not stated)	3.7%	0.6%[10 µM]	-3.1%	2.5%[46 µM]	x	0.6%
COc1ccc(/C=c2\sc3nc(=O)c(C)nn3c2=O)c(OC)c1	22.4µM*	-17.0%	15.8%	-15.1%[46 µM]	x	2.0%
O=C(NCCc1ccccc1)c1ccc(-c2ccccc2Cl)o1	u	x	-18.8%	-0.9%	u	0.8%
CCOC(=O)C1=C(C)N=c2s/c(=C/c3ccco3)c(=O)n2C1c1cccc(OC)c1 (configuration not stated)	3.55µM*	-3.4%	7.3%	2.2%	14.1µM*	0.9%
CCN1CCN(C(=S)NC(C)c2ccccc2)CC1 (configuration not stated)	18.9µM*	12.3%[10 µM]	12.5%	-11.9%	-11.6%	-1.8%
CCOc1ccc(NC(=O)/C=C/c2ccccc2)c([N+](=O)[O-])c1	1.2%	-10.8%[10 µM]	-10.9%	-8.8%	-2.5%	1.4%
COc1ccc(Nc2nc(Nc3ccc(OC)cc3)nc(-n3[nH]c(=O)c(C)c3C)n2)cc1	25.1µM*	-67.6%	u	-5.3%	-17.1%	-0.2%
